Rows were chosen to be rich in hits. Some 1.7% of all compounds tested hit in one or more screens of this group.
RecA splice inh – Mtb RecA intein splicing inhibition. cell-free RecA intein splicing, fluorescence. inhibition, % (no concentration beside the values). 290,000 compounds, 0.75% hits; in the data active = inhibition above about 30%; inconclusive = no clear call, values can overlap the other calls
Target sequence (P9WHJ3 whole entry, looked up, canonical isoform): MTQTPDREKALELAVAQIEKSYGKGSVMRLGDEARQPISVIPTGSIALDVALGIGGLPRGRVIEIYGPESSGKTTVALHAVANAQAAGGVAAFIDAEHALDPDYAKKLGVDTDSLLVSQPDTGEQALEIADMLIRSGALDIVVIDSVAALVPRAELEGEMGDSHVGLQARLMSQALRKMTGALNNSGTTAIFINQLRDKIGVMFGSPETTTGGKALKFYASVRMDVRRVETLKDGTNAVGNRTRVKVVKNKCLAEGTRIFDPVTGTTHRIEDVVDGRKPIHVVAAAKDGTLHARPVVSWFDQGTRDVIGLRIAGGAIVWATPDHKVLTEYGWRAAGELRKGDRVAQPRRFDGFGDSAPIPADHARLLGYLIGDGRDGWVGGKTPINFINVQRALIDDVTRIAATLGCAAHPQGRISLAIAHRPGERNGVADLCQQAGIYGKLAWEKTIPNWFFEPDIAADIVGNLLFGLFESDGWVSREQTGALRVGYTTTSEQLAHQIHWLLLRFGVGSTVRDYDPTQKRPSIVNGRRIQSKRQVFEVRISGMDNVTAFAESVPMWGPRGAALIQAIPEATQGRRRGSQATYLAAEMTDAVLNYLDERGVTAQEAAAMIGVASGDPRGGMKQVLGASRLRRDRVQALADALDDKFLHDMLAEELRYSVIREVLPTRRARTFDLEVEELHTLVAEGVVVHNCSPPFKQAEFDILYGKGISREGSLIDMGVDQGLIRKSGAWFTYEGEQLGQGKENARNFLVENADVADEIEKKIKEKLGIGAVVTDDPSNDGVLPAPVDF
Mtb hypoxia rep – inhibitors of hypoxia-regulated fluorescent reporter in Mycobacterium tuberculosis; M. tuberculosis hypoxia-regulated fluorescent reporter, fluorescence; 300,000 compounds, 0.1% hits; AID 1159583; fluorescence inhibition, % (no concentration beside the values); in the data active = fluorescence inhibition mostly above about 23%, no sharp cut-off; inactive = mostly below about 17%
PfHsp40 rescue – rescue of PfHsp40-mediated yeast toxicity | S. cerevisiae expressing PfHsp40, growth rescue, ATP luminescence | growth rescue, % at 12.5 µM | 340,000 compounds, 0.68% hits | AID 504582; in the data active = growth rescue above about 28%, passing the limit was not always enough; inconclusive = no clear call, values can overlap the other calls;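 also: yeast W303a lacking pdr1 and pdr3 grown in galactose medium; growth measured after three days at 30 °C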
Mtb bLac sens – beta-lactam sensitization of Mtb H37Rv. inhibition, % at 25 µM. AID 434955. M. tuberculosis H37Rv growth with meropenem, percent inhibition. 330,000 compounds, 0.27% hits;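 also: growth measured after seven days incubation then overnight dye step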
CCHF vOTU inh – CCHFV vOTU protease inhibition; Pep-AMC fluorescence; inhibition, % at 11.5 µM; 370,000 compounds, 0.55% hits; AID 651958; in the data active = inhibition above about 30%
GFP chromophore – counter-screen: blocks GFP chromophore formation; shares compounds with RecA splice inh; cell-free GFP chromophore formation, fluorescence; EC50, µM; 2,100 compounds, 83% hits; AID 434968
A number is an active result. Unless noted, no rule for the calls is given here.

What do the screens show for `Cc1csc(NN=Cc2ccc(O)c([N+](=O)[O-])c2)n1`?
Mtb hypoxia rep: inactive

How did COc1ccc(-c2[nH]nc3c2C(c2ccoc2)C(C#N)=C(N)O3)cc1 (stereo unspecified) do in these assays?
RecA splice inh: 87.2; Mtb hypoxia rep: inactive; PfHsp40 rescue: inactive; Mtb bLac sens: inactive; CCHF vOTU inh: inactive; GFP chromophore: 4.66

Results for Cc1[nH]c2c(ccc3cccnc32)c1C ?
RecA splice inh: inactive; Mtb hypoxia rep: inactive; PfHsp40 rescue: inactive; Mtb bLac sens: inactive; CCHF vOTU inh: inactive

What do the screens show for `O=C(CSc1c2c(nc3cc(Cl)ccc13)CCCC2)NCc1ccco1`?
RecA splice inh: 30.1; Mtb hypoxia rep: inactive; PfHsp40 rescue: inactive; Mtb bLac sens: inactive; CCHF vOTU inh: inactive; GFP chromophore: inactive

How did COc1ccc(OC)c2c1C(=O)c1ccccc1C2=O do in these assays?
RecA splice inh: inactive; Mtb hypoxia rep: inactive; Mtb bLac sens: inactive; CCHF vOTU inh: inactive

Results for CC(CC(=O)Nc1ccc2c(c1)OCCO2)=NNC(=O)COc1cccc(C)c1 ?
Mtb hypoxia rep: inactive

What do the screens show for `CN(C)C=Nc1c(C(=O)NCc2ccccc2)nnn1Cc1ccccc1`?
Mtb hypoxia rep: inactive

How did COc1cc(C=NNC(=O)CC2C(=O)NN=C2C)ccc1O (stereo unspecified) do in these assays?
Mtb hypoxia rep: inactive

Results for O=C(NN=Cc1cccc(OC(=O)c2cccc(Br)c2)c1)c1ccncc1 ?
Mtb hypoxia rep: inactive

Results for COc1ccc(NC(=O)c2nc(S(=O)(=O)Cc3cccc(C)c3)ncc2Cl)c(OC)c1 ?
RecA splice inh: inactive; Mtb hypoxia rep: inactive; PfHsp40 rescue: inactive; Mtb bLac sens: inactive; CCHF vOTU inh: inactive

Results for C[C@@]1(C(NP(=O)(c2ccccc2)c2ccccc2)c2ccccc2)CC1CCO (stereo partly specified) ?
Mtb hypoxia rep: inactive

What do the screens show for `CC(=NNC(=O)CSc1nc2ccccc2s1)c1ccncc1`?
Mtb hypoxia rep: inactive

How did CN1C(=O)/C(=N\OC(=O)c2cccc3ccccc23)c2ccccc21 do in these assays?
RecA splice inh: 38; PfHsp40 rescue: inactive; Mtb bLac sens: inactive; CCHF vOTU inh: inactive; GFP chromophore: 32

How did CS(=O)(=O)c1ccc(C(=O)OCc2nnc(-c3ccc(Cl)cc3)o2)cc1[N+](=O)[O-] do in these assays?
RecA splice inh: 66.6; Mtb hypoxia rep: inactive; PfHsp40 rescue: inactive; Mtb bLac sens: inactive; GFP chromophore: 6.81

What do the screens show for `Cc1cc(C)c[n+](C2=C([O-])c3ccccc3C(=O)/C2=N\S(=O)(=O)c2cccs2)c1`?
RecA splice inh: inactive; Mtb hypoxia rep: inactive; PfHsp40 rescue: inactive; Mtb bLac sens: inactive; CCHF vOTU inh: inactive

What do the screens show for `CC1=NN(Cc2ccccc2)C(=O)C1C(c1ccncc1)C(C#N)C#N` (stereo unspecified)?
RecA splice inh: 68.1; Mtb hypoxia rep: inactive; PfHsp40 rescue: inactive; Mtb bLac sens: inactive; CCHF vOTU inh: inactive; GFP chromophore: 17.7

What do the screens show for `CC(C)(C)C1COC(=O)CCC=CCC(CC(=O)NC(CO)Cc2ccccc2)C(=O)N1` (stereo unspecified)?
Mtb hypoxia rep: inactive

Results for COc1ccc(S(=O)(=O)NCc2cc(=O)n(C)c(=O)n2C)cc1F ?
RecA splice inh: inactive; Mtb hypoxia rep: inactive; PfHsp40 rescue: inactive; Mtb bLac sens: inactive; CCHF vOTU inh: inactive

Results for CCOc1ccc(C(c2c(C)[nH][nH]c2=O)c2c(C)[nH][nH]c2=O)cc1OC ?
RecA splice inh: 94.5; PfHsp40 rescue: inactive; Mtb bLac sens: inactive; CCHF vOTU inh: inactive; GFP chromophore: 0.442

Results for c1ccc(-c2nc(N3CCCCCC3)c3ccccc3n2)nc1 ?
RecA splice inh: 32.2; PfHsp40 rescue: inactive; Mtb bLac sens: inactive; CCHF vOTU inh: inactive; GFP chromophore: inactive

What do the screens show for `CCOC(=O)c1nnn(-c2nonc2-n2cccc2)c1CCl`?
RecA splice inh: 70; Mtb hypoxia rep: inactive; PfHsp40 rescue: inactive; Mtb bLac sens: inactive; CCHF vOTU inh: inactive; GFP chromophore: 12

What do the screens show for `CCN1CCN(c2c(Cl)cccc2NC(=O)c2ccc3c(c2)OCCO3)CC1`?
RecA splice inh: 30.9; Mtb hypoxia rep: inactive; PfHsp40 rescue: inactive; Mtb bLac sens: inactive; CCHF vOTU inh: inactive; GFP chromophore: inactive

What do the screens show for `Cc1[nH]n(-c2ccccc2)c(=O)c1/C=N/NC(=O)c1cccc(F)c1`?
RecA splice inh: inactive; PfHsp40 rescue: inactive; Mtb bLac sens: inactive; CCHF vOTU inh: inactive

What do the screens show for `Cc1ccc(C[n+]2ccccc2)cc1`?
RecA splice inh: inactive; Mtb hypoxia rep: inactive; PfHsp40 rescue: inactive; Mtb bLac sens: inactive; CCHF vOTU inh: inactive

Results for N#C/C(=C/c1ccncc1)c1nc2ccccc2s1 ?
RecA splice inh: 74; Mtb hypoxia rep: inactive; PfHsp40 rescue: inactive; Mtb bLac sens: inactive; CCHF vOTU inh: inactive; GFP chromophore: 22

Results for Cc1ccc(C)c(N2CCN(C(c3ccncc3)c3nnnn3Cc3ccccc3)CC2)c1 (stereo unspecified) ?
RecA splice inh: inactive; Mtb hypoxia rep: inactive; PfHsp40 rescue: inactive; Mtb bLac sens: inactive; CCHF vOTU inh: inactive

Results for Cn1c(O)c(C2=NN(C(=O)CCl)C(c3ccccc3)C2)c(=O)n(C)c1=O (stereo unspecified) ?
RecA splice inh: 45; Mtb hypoxia rep: inactive; PfHsp40 rescue: inactive; Mtb bLac sens: inactive; CCHF vOTU inh: inactive; GFP chromophore: 5.8

Results for COc1ccccc1-c1cc(C(F)(F)F)nc(S(=O)(=O)CCCC(=O)NCc2ccc(F)cc2)n1 ?
RecA splice inh: 47.4; Mtb hypoxia rep: inactive; PfHsp40 rescue: inactive; Mtb bLac sens: inactive; CCHF vOTU inh: inactive; GFP chromophore: 7.74

Results for CSc1nc(O)c(Nc2ccccc2)c(=O)[nH]1 ?
Mtb hypoxia rep: inactive; PfHsp40 rescue: inactive; CCHF vOTU inh: inactive

What do the screens show for `CN1/C(=C\C=O)C(C)(C)c2ccccc21`?
RecA splice inh: inactive; Mtb hypoxia rep: inactive; PfHsp40 rescue: inactive; Mtb bLac sens: inactive; CCHF vOTU inh: inactive

Results for CC1=NN(Cc2ccccc2)C(=O)C1C(c1ccc(Cl)cc1)C(C#N)C#N (stereo unspecified) ?
RecA splice inh: 79.6; Mtb hypoxia rep: inactive; PfHsp40 rescue: inactive; Mtb bLac sens: inactive; CCHF vOTU inh: inactive; GFP chromophore: 6.21

Results for Cc1cc(-c2ccccc2)nc2cc(C(=O)N(Cc3ccccc3)Cc3ccccc3)nn12 ?
RecA splice inh: 32.5; PfHsp40 rescue: inactive; Mtb bLac sens: inactive; CCHF vOTU inh: inactive; GFP chromophore: inactive

Results for CC(C)(C)C1C=C(C(=O)N2CCOCC2)OC(OCc2ccc(CO)cc2)C1 (stereo unspecified) ?
Mtb hypoxia rep: inactive

What do the screens show for `Cc1ccc(CN2CCN(N=Cc3cc(Br)cc(Br)c3O)CC2)c(C)c1`?
Mtb hypoxia rep: inactive

How did C=CCSC(=C(C#N)C#N)c1cc2c([nH]1)CCCC2 do in these assays?
RecA splice inh: 70.3; PfHsp40 rescue: inactive; Mtb bLac sens: inactive; CCHF vOTU inh: inactive; GFP chromophore: 16.9

Screening data from PubChem.
